Outcome and AC50 data for three compounds are collected here from PubChem BioAssay (EPA / NIEHS).

Common to all, as to details: mRNA level, 48 h; actives raise or lower the signal
Read-out in one assay: BCL2L11 (gene 10018)
Description: LTEA_HepaRG_BCL2L11: Life Technologies and Expression Analysis (LTEA) Assay for Bcl-2 (BCL2L11) gene using HepaRG (AID 2283473). The method in brief:
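HepaRG, 48 h exposure, 8-pt half-log series from 100 uM in 0.5% DMSO, duplicates; qRT-PCR (Fluidigm TaqMan) for BCL2L11, housekeeping-normalized; bidirectional curve fit relative to DMSO baseline.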

Read-out in assay [1]: Apolipoprotein A-V (APOA5) gene, APOA5 (gene 116519)
Description: LTEA_HepaRG_APOA5: Life Technologies and Expression Analysis (LTEA) Assay for Apolipoprotein A-V (APOA5) gene using HepaRG (AID 2283474). The essentials: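 HepaRG, 48 h chemical exposure in serum-free induction medium, 8-pt half-log series (top 100 uM), 0.5% DMSO vehicle, duplicates. Readout: APOA5 mRNA by qRT-PCR, housekeeping-normalized; bidirectional fit vs DMSO baseline.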

Read-out in assay [2]: Apoptosis regulator Bcl-2 (Homo sapiens) (UniProt P10415)
Description: LTEA_HepaRG_BCL2: Life Technologies and Expression Analysis (LTEA) Assay for Bcl-2 gene using HepaRG (AID 2283475). The essentials: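 qRT-PCR of BCL2 transcript, normalized to three housekeeping genes (ACTB, GAPDH, POLR2A), after 48 h chemical exposure of HepaRG cells; concentrations top 100 uM with half-log dilutions, 0.5% DMSO vehicle, duplicates; changes up or down fitted relative to vehicle.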

Read-out in assay [3]: Bcl-2 (BID) gene, BID (gene 637)
The assay is described as follows: LTEA_HepaRG_BID: Life Technologies and Expression Analysis (LTEA) Assay for Bcl-2 (BID) gene using HepaRG (AID 2283476). The essentials:
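Duplicate 48 h treatments of HepaRG cells in serum-free induction medium spanned 100 uM downward in half-log steps, 0.5% DMSO. Transcript change quantified by qRT-PCR against three housekeeping genes, fitted up or down versus DMSO.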

Read-out in a further assay: Caspase-3 (Homo sapiens) (UniProt P42574)
Description: LTEA_HepaRG_CASP3: Life Technologies and Expression Analysis (LTEA) Assay for cysteine-aspartic acid protease (CASP3) using HepaRG (AID 2283477). The essentials:
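HepaRG, 48 h exposure, 8 conc. (top 100 uM, half-log steps, duplicate), 0.5% DMSO vehicle; qRT-PCR of CASP3 transcript, housekeeping-normalised (ACTB/GAPDH/POLR2A); bidirectional curve fit vs DMSO baseline.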

Read-out in assay [4]: Cytochrome P450 (CYP24A1), CYP24A1 (gene 1591)
The assay is described as follows: LTEA_HepaRG_CYP24A1: Life Technologies and Expression Analysis (LTEA) Assay for Cytochrome P450 (CYP24A1) using HepaRG (AID 2283478). The essentials: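 qRT-PCR read-out: CYP24A1 transcript levels normalized to three housekeeping genes, bidirectional curve fits against 0.5% DMSO baseline. Human HepaRG cells treated 48 h with chemicals at eight concentrations from 100 uM in half-log steps.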

Read-out in assay [5]: Cytochrome P450 (CYP1A2), CYP1A2 (gene 1544)
The assay is described as follows: LTEA_HepaRG_CYP1A2: Life Technologies and Expression Analysis (LTEA) Assay for Cytochrome P450 (CYP1A2) using HepaRG (AID 2283479). The essentials:
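HepaRG, 48 h exposure, top 100 uM, half-log 8-pt, 0.5% DMSO vehicle, duplicates. Readout: TaqMan qRT-PCR of CYP1A2 mRNA, housekeeping-normalized (ACTB/GAPDH/POLR2A). Gain/loss fit relative to DMSO baseline.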

Read-out in assay [6]: cysteine-aspartic acid protease (CASP8), CASP8 (gene 841)
Description: LTEA_HepaRG_CASP8: Life Technologies and Expression Analysis (LTEA) Assay for cysteine-aspartic acid protease (CASP8) using HepaRG (AID 2283480). The method in brief:
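Concentration-response in duplicate up to 100 uM (half-log steps, 0.5% DMSO) on differentiated HepaRG cultures for 48 h. Expression change of CASP8 mRNA is determined by TaqMan qRT-PCR with housekeeping-gene normalization.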

Read-out in assay [7]: Cytochrome P450 (CYP2B6), CYP2B6 (gene 1555)
Description: LTEA_HepaRG_CYP2B6: Life Technologies and Expression Analysis (LTEA) Assay for Cytochrome P450 (CYP2B6) using HepaRG (AID 2283481). The method in brief:
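Read-out is CYP2B6 mRNA by TaqMan qRT-PCR, normalized to three housekeeping genes and fitted bidirectionally against 0.5% DMSO baseline. Human HepaRG cells received test chemicals for 48 h, top concentration 100 uM, half-log dilutions.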

Read-out in assay [8]: Cytochrome P450 2C19 (Homo sapiens) (UniProt P33261)
The assay is described as follows: LTEA_HepaRG_CYP2C19: Life Technologies and Expression Analysis (LTEA) Assay for CYP2C19 using HepaRG (AID 2283482). The method in brief: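 HepaRG, 48 h chemical exposure, 8-pt half-log series from 100 uM in 0.5% DMSO, duplicates. Readout: CYP2C19 mRNA by TaqMan qRT-PCR, housekeeping-normalized. Bidirectional fit vs DMSO baseline; phenobarbital 1mM as induction control.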

Read-out in a further assay: CYP2C9 (gene 1559)
Description: LTEA_HepaRG_CYP2C9: Life Technologies and Expression Analysis (LTEA) Assay for CYP2C9 using HepaRG (AID 2283484). The method in brief: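 Eight-point concentration-response (highest 100 uM, half-log dilutions) in HepaRG cells for 48 h; CYP2C9 expression by qRT-PCR normalized to ACTB, GAPDH, POLR2A. Bidirectional fit, DMSO baseline.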

Read-out in another assay: CYP2E1 (gene 1571)
The assay is described as follows: LTEA_HepaRG_CYP2E1: Life Technologies and Expression Analysis (LTEA) Assay for CYP2E1 using HepaRG (AID 2283485). The method in brief: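 CYP2E1 transcript measured by Fluidigm qRT-PCR against three housekeeping genes in human HepaRG cells treated 48 h (top 100 uM, half-log steps, 0.5% DMSO vehicle). Gain or loss fitted relative to DMSO baseline.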

Read-out in a further assay: CYP4A11 (gene 1579)
Description: LTEA_HepaRG_CYP4A11: Life Technologies and Expression Analysis (LTEA) Assay for CYP4A11 using HepaRG (AID 2283486). The essentials:
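CYP4A11 transcript levels were quantified by TaqMan qRT-PCR after HepaRG human liver cells were treated for 48 hours with test chemicals (top 100 uM, half-log dilutions, 0.5% DMSO). Gain or loss of signal was fitted relative to DMSO.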

Read-out in assay [9]: Cytochrome P450 3A4 (Homo sapiens) (UniProt P08684)
Description: LTEA_HepaRG_CYP3A4: Life Technologies and Expression Analysis (LTEA) Assay for CYP3A4 using HepaRG (AID 2283487). The method in brief: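 Differentiated HepaRG cells in serum-free induction medium exposed in duplicate for 48 h to 8 half-log concentrations up to 100 uM in 0.5% DMSO. CYP3A4 mRNA measured by qRT-PCR normalized to ACTB, GAPDH and POLR2A; bidirectional fit versus DMSO.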

Read-out in assay [10]: DNA damage-inducible transcript 3 (DDIT3), DDIT3 (gene 1649)
The assay is described as follows: LTEA_HepaRG_DDIT3: Life Technologies and Expression Analysis (LTEA) Assay for DNA damage-inducible transcript 3 (DDIT3) using HepaRG (AID 2283488). The method in brief: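 DDIT3 transcript was quantified by qRT-PCR with ACTB/GAPDH/POLR2A normalization after 48 h chemical treatment of differentiated HepaRG cells in 0.5% DMSO. Dosing was eight-point, half-log, top 100 uM, duplicate wells. Curves fitted bidirectionally versus DMSO.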

Read-out in assay [11]: Pro-epidermal growth factor (Homo sapiens) (UniProt P01133)
The assay is described as follows: LTEA_HepaRG_EGF: Life Technologies and Expression Analysis (LTEA) Assay for Epidermal growth factor (EGF) using HepaRG (AID 2283489). The essentials:
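qRT-PCR readout of EGF transcript after 48 h chemical exposure of HepaRG cells; eight concentrations from 100 uM down in half-log steps, duplicate wells, 0.5% DMSO vehicle. Bidirectional curve fitting against DMSO baseline.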

Read-out in assay [12]: Early growth response protein 1 (EGR1) transcription factor, EGR1 (gene 1958)
Description: LTEA_HepaRG_EGR1: Life Technologies and Expression Analysis (LTEA) Assay for Early growth response protein 1 (EGR1) transcription factor using HepaRG (AID 2283490). The method in brief:
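EGR1 expression change in human HepaRG after 48 h chemical exposure, assessed by housekeeping-normalized qRT-PCR; concentration-response up to 100 uM, fitted in both directions against DMSO controls.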

Read-out in assay [13]: Ezrin (EZR), EZR (gene 7430)
Description: LTEA_HepaRG_EZR: Life Technologies and Expression Analysis (LTEA) Assay for Ezrin (EZR) using HepaRG (AID 2283491). The method in brief:
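Differentiated human HepaRG cells, 48 h after plating, were exposed in serum-free induction medium for 48 hours to eight half-log concentrations up to 100 uM in 0.5% DMSO. EZR mRNA was measured by TaqMan qRT-PCR, normalized to ACTB, GAPDH and POLR2A, and fitted bidirectionally against DMSO.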

Read-out in assay [14]: Cytochrome P450 3A7 (Homo sapiens) (UniProt P24462)
Description: LTEA_HepaRG_CYP3A7: Life Technologies and Expression Analysis (LTEA) Assay for CYP3A7 using HepaRG (AID 2283492). The essentials: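 CYP3A7 transcript levels were read by TaqMan qRT-PCR on Fluidigm arrays after 48 h chemical exposure of human HepaRG cells, with housekeeping-gene normalisation. Eight half-log concentrations up to 100 uM in 0.5% DMSO were tested in duplicate.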

Activity calls are given as the source filed them. The calls were made as follows: active = hit-call score of the fitted dose curve at least 0.9, where 1 is the maximum; inactive = score below 0.9.

Sequence of Caspase-3 (Homo sapiens) (P42574 whole entry, looked up): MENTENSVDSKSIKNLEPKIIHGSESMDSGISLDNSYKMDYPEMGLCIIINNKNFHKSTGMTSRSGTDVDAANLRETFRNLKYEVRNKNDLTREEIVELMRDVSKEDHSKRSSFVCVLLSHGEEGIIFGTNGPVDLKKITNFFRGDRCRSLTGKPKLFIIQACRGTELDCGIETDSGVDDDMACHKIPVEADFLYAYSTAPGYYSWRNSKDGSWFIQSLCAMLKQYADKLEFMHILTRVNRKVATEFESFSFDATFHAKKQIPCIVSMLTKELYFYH
Sequence of Cytochrome P450 2C19 (Homo sapiens) (P33261 whole entry, looked up): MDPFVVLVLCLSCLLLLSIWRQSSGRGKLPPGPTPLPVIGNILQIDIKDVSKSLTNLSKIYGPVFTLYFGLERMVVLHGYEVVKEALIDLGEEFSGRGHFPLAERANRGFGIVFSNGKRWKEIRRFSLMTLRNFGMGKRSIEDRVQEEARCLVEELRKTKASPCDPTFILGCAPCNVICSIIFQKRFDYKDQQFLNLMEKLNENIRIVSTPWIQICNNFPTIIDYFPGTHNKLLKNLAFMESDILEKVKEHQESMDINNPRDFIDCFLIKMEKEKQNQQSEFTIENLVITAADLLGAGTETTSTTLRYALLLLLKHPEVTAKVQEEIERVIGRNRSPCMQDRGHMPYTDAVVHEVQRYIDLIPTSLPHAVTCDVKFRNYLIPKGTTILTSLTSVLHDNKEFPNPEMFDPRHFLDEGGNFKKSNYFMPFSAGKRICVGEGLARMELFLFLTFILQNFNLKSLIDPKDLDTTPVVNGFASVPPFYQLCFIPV
Sequence of Cytochrome P450 3A4 (Homo sapiens) (P08684 whole entry, looked up): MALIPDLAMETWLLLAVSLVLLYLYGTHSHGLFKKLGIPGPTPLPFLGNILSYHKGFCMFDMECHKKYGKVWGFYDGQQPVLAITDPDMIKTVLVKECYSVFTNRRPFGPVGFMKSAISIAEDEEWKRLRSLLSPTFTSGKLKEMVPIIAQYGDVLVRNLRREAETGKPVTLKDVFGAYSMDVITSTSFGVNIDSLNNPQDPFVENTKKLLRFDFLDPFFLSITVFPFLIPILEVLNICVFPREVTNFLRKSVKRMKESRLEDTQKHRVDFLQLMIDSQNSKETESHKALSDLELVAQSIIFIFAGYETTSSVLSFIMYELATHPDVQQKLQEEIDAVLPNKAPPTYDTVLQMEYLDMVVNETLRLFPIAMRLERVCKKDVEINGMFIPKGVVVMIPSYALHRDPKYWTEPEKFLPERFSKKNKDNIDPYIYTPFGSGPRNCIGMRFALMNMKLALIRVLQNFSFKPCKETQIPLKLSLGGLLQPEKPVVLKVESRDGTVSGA
Sequence of Apoptosis regulator Bcl-2 (Homo sapiens) (P10415 whole entry, looked up): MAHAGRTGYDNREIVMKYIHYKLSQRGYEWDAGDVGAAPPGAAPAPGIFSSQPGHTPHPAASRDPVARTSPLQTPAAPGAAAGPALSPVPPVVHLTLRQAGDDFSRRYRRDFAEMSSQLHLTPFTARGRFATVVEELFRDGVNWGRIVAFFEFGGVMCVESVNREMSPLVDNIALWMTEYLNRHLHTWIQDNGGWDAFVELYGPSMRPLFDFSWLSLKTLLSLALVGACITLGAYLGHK
Sequence of Cytochrome P450 3A7 (Homo sapiens) (P24462 whole entry, looked up): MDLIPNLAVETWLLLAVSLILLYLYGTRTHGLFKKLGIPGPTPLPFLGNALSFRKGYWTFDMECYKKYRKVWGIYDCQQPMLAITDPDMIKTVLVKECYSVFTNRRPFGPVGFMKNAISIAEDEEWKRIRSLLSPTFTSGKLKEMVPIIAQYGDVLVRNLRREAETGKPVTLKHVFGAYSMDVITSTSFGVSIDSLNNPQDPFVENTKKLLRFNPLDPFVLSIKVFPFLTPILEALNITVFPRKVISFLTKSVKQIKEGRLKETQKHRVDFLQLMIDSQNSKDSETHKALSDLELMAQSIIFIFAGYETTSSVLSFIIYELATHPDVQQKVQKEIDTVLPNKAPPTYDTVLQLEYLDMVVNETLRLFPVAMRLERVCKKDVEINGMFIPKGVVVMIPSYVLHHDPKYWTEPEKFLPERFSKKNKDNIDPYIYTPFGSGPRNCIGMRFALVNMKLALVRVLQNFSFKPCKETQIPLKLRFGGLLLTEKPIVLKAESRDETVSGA

Broadly, the AC50 is the concentration giving half of the maximal activity seen. Turning to `CCCCCOC(=O)c1ccccc1C(=O)OCCCCC`, the result (with BCL2L11 (gene 10018); in [1]; in assay [2]; in assay [3]; with Caspase-3 (Homo sapiens); in assay [4]) was inactive. For the same compound, the outcome (in assay [5]; in assay [6]; in assay [7]; in assay [8]; in the assay with CYP2C9 (gene 1559); with CYP2E1 (gene 1571)) was inactive. The result in [9], in assay [10], in assay [11], in [12], in assay [13] and in assay [14] was inactive. Further, the AC50 with CYP4A11 (gene 1579) is 50 µM (active).
Turning to `Nc1ccc([N+](=O)[O-])cc1`, the call (with BCL2L11 (gene 10018); in assay [1]; in assay [2]; in assay [3]; with Caspase-3 (Homo sapiens); in assay [4]) was inactive. The compound was classed as inactive (in assay [6]; in assay [7]; in assay [8]; in the assay with CYP2C9 (gene 1559); with CYP2E1 (gene 1571); in the assay with CYP4A11 (gene 1579)). Moreover, the result in assay [9], in assay [10], in assay [11], in assay [12], in [13] and in assay [14] was inactive. Besides, the AC50 in assay [5] was 39.3 µM (active).
On to `c1ccc2c(c1)-c1cccc3cccc-2c13`, for which the outcome (with BCL2L11 (gene 10018); in [1]; in [2]; in assay [3]; with Caspase-3 (Homo sapiens); in [4]) was inactive. Also, the compound was called inactive (in assay [6]; in the assay with CYP2C9 (gene 1559); with CYP4A11 (gene 1579); in [10]; in [12]; in assay [13]). In addition, the half-maximal activity concentration (AC50) in assay [5] was 50 µM (active); in assay [7], 5.03 µM (active); in assay [8], 9.15 µM (active); in the assay with CYP2E1 (gene 1571) it was 34.6 µM (active); in [9] it was 18 µM (active); in assay [14], 9.36 µM (active).
